Source: PubChem BioAssay AID1159580 (chemical genetic matrix, 2015)
Out of some 5,500 compounds screened, about 2,000 (36%) were called active. Not shown: some 18% with an inconclusive outcome. Rule as the data show it: active = normalized growth mostly below about 0.91 (no sharp cut-off); inconclusive = no clear call, values can overlap the other calls; inactive = mostly above about 0.92. The list shows a part of the results.

Assay: chemical genetic growth profiling, strain panel (AID 1159580);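 also: tested at 20 µM; growth read once vehicle control cultures reached saturation at 30 °C; 1 = growth at the plate median or of vehicle wells; lower values mean less growth of the strain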
Settings: S. cerevisiae deletion strains, growth OD

Measured: normalized growth

CC(=O)O[C@@H]1CC(=O)[C@@]2(C)C(CC(=O)[C@]3(C)C2CC[C@@]2(C)[C@H](c4ccoc4)OC(=O)C4OC423)C1(C)C (some centres undefined)
inactive: locus YBR021W, strain FUR4, stronger effect = lower value 0.98 | locus YBR229C, strain ROT2, stronger effect = lower value 0.991 | locus YCL029C, strain bik1, stronger effect = lower value 1.01 | locus YDL035C, strain GPR1, stronger effect = lower value 0.987 | locus YDL074C, strain BRE1, stronger effect = lower value 0.976 | locus YDL101C, strain DUN1, stronger effect = lower value 0.996 | locus YDL134C, strain PPH21, stronger effect = lower value 1.01 | locus YDL185W, strain tfp1, stronger effect = lower value 1.02 | locus YDL192W, strain arf1, stronger effect = lower value 1.01 | locus YDR101C, strain arx1, stronger effect = lower value 1 | locus YDR162C, strain NBP2, stronger effect = lower value 1 | locus YDR318W, strain mcm21, stronger effect = lower value 1 | locus YDR388W, stronger effect = lower value 1.01 | locus YDR502C, strain sam2, stronger effect = lower value 1 | locus YEL061C, strain CIN8, stronger effect = lower value 0.998 | locus YER110C, stronger effect = lower value 1.01 | locus YER155C, strain BEM2, stronger effect = lower value 1 | locus YER167W, strain BCK2, stronger effect = lower value 0.993 | locus YGL078C, strain dbp3, stronger effect = lower value 1.01 | locus YGL086W, strain mad1, stronger effect = lower value 1.01 | locus YGL248W, strain PDE1, stronger effect = lower value 0.995 | locus YGR135W, strain pre9, stronger effect = lower value 1 | locus YGR229C, strain SMI1, stronger effect = lower value 0.988 | locus YGR252W, strain gcn5, stronger effect = lower value 0.976 | locus YHR079C, strain IRE1 (second series), stronger effect = lower value 1.01 | locus YHR094C, strain hxt1, stronger effect = lower value 1 | locus YHR129C, strain ARP1, stronger effect = lower value 1 | locus YHR200W, strain rpn10, stronger effect = lower value 1 | locus YIL066C, strain RNR3, stronger effect = lower value 1 | locus YIL073C, strain SPO22, stronger effect = lower value 1.04 | locus YIL125W, strain kgd1, stronger effect = lower value 1 | locus YIR030C, strain dcg1, stronger effect = lower value 1.01 | locus YJL095W, strain BCK1, stronger effect = lower value 0.963 | locus YJL134W, strain LCB3, stronger effect = lower value 0.999 | locus YJL168C, strain set2, stronger effect = lower value 1.01 | locus YJL187C, strain SWE1 (second series), stronger effect = lower value 0.996 | locus YKL009W, strain mrt4, stronger effect = lower value 1.01 | locus YKL068W, stronger effect = lower value 1.01 | locus YKL085W, strain MDH1 (second series), stronger effect = lower value 1.03 | locus YKL085W, strain MDH1, stronger effect = lower value 1.03 | locus YKL190W, strain CNB1, stronger effect = lower value 1 | locus YKR001C, strain vps1, stronger effect = lower value 1.01 | locus YLR039C, strain RIC1, stronger effect = lower value 1.02 | locus YLR058C, strain SHM2, stronger effect = lower value 0.998 | locus YLR102C, strain apc9, stronger effect = lower value 1.01 | locus YLR262C, strain YPT6, stronger effect = lower value 1.05 | locus YLR268W, strain sec22, stronger effect = lower value 0.998 | locus YLR371W, strain rom2, stronger effect = lower value 1 | locus YLR418C, strain cdc73, stronger effect = lower value 0.996 | locus YML016C, strain PPZ1, stronger effect = lower value 1 | locus YML032C, strain rad52, stronger effect = lower value 1.01 | locus YML124C, strain tub3, stronger effect = lower value 1.01 | locus YMR078C, strain ctf18, stronger effect = lower value 1.02 | locus YMR223W, strain ubp8, stronger effect = lower value 1.01 | locus YMR307W, strain GAS1, stronger effect = lower value 0.994 | locus YNL067W, strain RPL9B, stronger effect = lower value 0.997 | locus YNL233W, strain BNI4, stronger effect = lower value 0.993 | locus YNL250W, strain rad50, stronger effect = lower value 1.04 | locus YNL271C, strain bni1, stronger effect = lower value 1 | locus YNL298W, strain CLA4, stronger effect = lower value 1.01 | locus YNL307C, strain MCK1, stronger effect = lower value 1.03 | locus YNL322C, strain KRE1, stronger effect = lower value 1 | locus YNR052C, strain pop2, stronger effect = lower value 1.01 | locus YOL006C, strain TOP1, stronger effect = lower value 0.912 | locus YOL012C, strain htz1 0.729 | locus YOL147C, strain pex11, stronger effect = lower value 1 | locus YOR061W, strain CKA2, stronger effect = lower value 1 | locus YOR069W, strain VPS5, stronger effect = lower value 0.996 | locus YOR136W, strain idh2, stronger effect = lower value 1.02 | locus YOR144C, strain elg1, stronger effect = lower value 1.01 | locus YOR184W, strain ser1, stronger effect = lower value 1.02 | locus YOR316C, strain cot1, stronger effect = lower value 1.01 | locus YPL055C, strain LGE1, stronger effect = lower value 0.989 | locus YPL241C, strain CIN2, stronger effect = lower value 0.997 | locus YPR119W, strain clb2, stronger effect = lower value 1.02 | locus YPR141C, strain kar3, stronger effect = lower value 1.01 | locus YPR163C, strain tif3, stronger effect = lower value 1.01 | locus YPR167C, strain met16, stronger effect = lower value 1.02 | strain wtn01, stronger effect = lower value 1.01
